Results: PubChem BioAssay

Target: Focal adhesion kinase 1 (Homo sapiens) (UniProt Q05397)
Test: small-molecule microarray binders of FAK, primary screen, biochemical, 635/667 nm fluorescence, BSA, DTT (AID 1130);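 further: composite of spot emission at 667 nm and signal to noise over triplicate slides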
Conditions: PTK2 binding, 635 nm fluorescence, higher = more signal

Sequence of Focal adhesion kinase 1 (Homo sapiens) (Q05397 whole entry, looked up): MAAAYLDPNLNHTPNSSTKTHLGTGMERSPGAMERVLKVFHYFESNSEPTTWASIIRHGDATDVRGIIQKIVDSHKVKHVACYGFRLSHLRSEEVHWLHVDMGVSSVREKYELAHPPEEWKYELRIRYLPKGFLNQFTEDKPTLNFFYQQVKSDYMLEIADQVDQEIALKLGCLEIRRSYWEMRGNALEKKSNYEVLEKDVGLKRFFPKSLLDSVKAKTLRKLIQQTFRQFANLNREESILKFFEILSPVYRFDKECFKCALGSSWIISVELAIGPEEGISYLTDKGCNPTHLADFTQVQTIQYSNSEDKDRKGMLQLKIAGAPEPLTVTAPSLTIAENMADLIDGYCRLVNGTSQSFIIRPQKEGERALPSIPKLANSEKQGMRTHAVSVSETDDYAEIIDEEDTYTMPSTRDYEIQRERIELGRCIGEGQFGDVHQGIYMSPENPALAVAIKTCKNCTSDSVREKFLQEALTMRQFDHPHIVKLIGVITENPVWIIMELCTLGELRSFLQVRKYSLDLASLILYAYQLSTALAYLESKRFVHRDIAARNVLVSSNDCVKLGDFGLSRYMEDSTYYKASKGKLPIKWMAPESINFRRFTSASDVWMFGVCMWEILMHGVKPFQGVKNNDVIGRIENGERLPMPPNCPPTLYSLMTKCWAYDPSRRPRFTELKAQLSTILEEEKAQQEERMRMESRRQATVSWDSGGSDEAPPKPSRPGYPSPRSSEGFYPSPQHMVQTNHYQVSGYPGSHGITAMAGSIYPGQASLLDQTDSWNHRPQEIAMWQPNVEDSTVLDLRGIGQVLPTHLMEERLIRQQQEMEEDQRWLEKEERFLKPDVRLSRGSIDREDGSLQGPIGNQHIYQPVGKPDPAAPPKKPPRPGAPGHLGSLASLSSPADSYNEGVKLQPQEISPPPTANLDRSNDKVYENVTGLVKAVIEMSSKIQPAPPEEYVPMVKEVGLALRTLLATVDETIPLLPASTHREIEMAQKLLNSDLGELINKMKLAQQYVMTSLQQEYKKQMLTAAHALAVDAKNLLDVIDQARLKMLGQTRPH

SMILES	composite z-score
CCCC[C@@H](O)C1=C(C)Cn2c(=O)n(-c3ccccc3)c(=O)n2[C@H]1CO	-0.137
CCOC(=O)C[C@H]1[C@H](OC(=O)c2cc3ccccc3oc2=O)[C@@H](NC(=O)Cc2ccc(OC)cc2)c2cc(OCCCO)ccc2N1C(=O)Cc1ccc(OC)cc1	0.122
COC(=O)C1=CC(CCCO)=CC(c2ccc(CN3CCCC3)cc2)N(C)C=C1C(=O)OC (stereo unspecified)	0.111
CCOC(=O)C[C@H]1[C@H](OC(=O)c2ccc(-c3ccccc3)cc2)[C@@H](NC(=O)c2ccc(-c3ccccc3)cc2)c2cc(OCCCO)ccc2N1C(=O)c1ccccc1	1.03
COc1ccc(C(=O)Nc2cccc(CN3C(=O)[C@]4(O[C@H](CC(=O)N(CCO)Cc5ccccc5)[C@@H]([Si](C)(C)c5ccc(OC)cc5)[C@@H]4C)c4ccccc43)c2)cc1	0.116
O=C(N1CCOCC1)[C@]1(CCS(=O)(=O)c2ccccc2)N=C(c2ccc(OCCCO)cc2)O[C@@H]1c1ccccc1	0.99
CC(C)c1ccc(NN2C(C(O)c3ccccc3)C=CC3C(=O)N(c4ccccc4)C(=O)C32)cc1 (stereo unspecified)	0.684
COc1ccc([Si](C)(C)[C@H]2[C@H](CC(=O)N3CCC[C@H]3CO)O[C@@]3(C(=O)N(C)c4c(Br)cc(C)cc43)[C@@H]2C)cc1	1.44
COCCCNC(=O)[C@]1(Cc2ccccc2N=[N+]=[N-])N=C(c2ccc(OCCCO)cc2)O[C@@H]1c1ccccc1	1.05
[N-]=[N+]=NCc1ccccc1[C@H]1OC(c2ccc(OCCCO)cc2)=N[C@@]1(Cc1ccccc1N=[N+]=[N-])C(N)=O	0.579
C=CC[C@]1(C(=O)NCC(O)CO)N=C(c2ccc(OCCCO)cc2)O[C@H]1c1ccccc1CN=[N+]=[N-] (stereo partly specified)	-0.209
C[C@]1(C(=O)NC2CC2)c2ccccc2C(=O)N(Cc2cc(F)cc(C(F)(F)F)c2)[C@H]1c1ccc(CO)cc1	-0.695
CC(C)N1CC=CC23O[C@@H]4/C=C\CCCOC(=O)C4[C@H]2C(=O)N(C(C)CO)[C@@H]3C1=O (stereo partly specified)	-0.246
CCOC(=O)C[C@H]1[C@H](OC(=O)c2ccccc2-c2ccccc2)[C@@H](NC(=O)CC(C)C)c2cc(OCCCO)ccc2N1C(=O)c1ccccc1	-0.0647
CN(C)CCCCNC(=O)[C@H]1C[C@H]2C(=O)N[C@@H](CCCCN(C)C)C(=O)N2[C@H]1c1ccc(O)cc1	0.129
CC(CO)N1C(=O)[C@@H]2[C@H]3C(=O)OCC=C[C@H]3OC23C=CCN(c2ccc4ccccc4c2)C(=O)[C@@H]13 (stereo partly specified)	0.204
CC(C)N1C(=O)[C@@]2(Cc3ccccc31)c1ccccc1C(=O)N(Cc1ccccc1)[C@H]2c1ccc(CO)cc1	-0.0689
CCOC(=O)C1=CC[C@@H](c2ccccc2)N(S(=O)(=O)c2ccc(C)cc2)[C@@H]1C#N	0.165

SMILES	composite z-score
COc1ccc([Si](C)(C)[C@@H]2[C@@H](CC(=O)N(CCO)Cc3ccccc3)O[C@]3(C(=O)N(Cc4cccc(I)c4)c4ccccc43)[C@H]2C)cc1	-0.14
CO[C@H]1O[C@H](CO)[C@@H](OC(=O)CCc2ccccc2)[C@@H]2OC(=O)[C@@H](Cc3ccc4ccccc4c3)C/C=C/C[C@H](Cc3ccc4ccccc4c3)C(=O)O[C@@H]12	0.138
O=C1O[C@H](c2ccccc2)[C@H](c2ccccc2)N2[C@H]1[C@@H](C(=O)O)[C@]1(C(=O)Nc3ccccc31)[C@H]2c1ccc(OCCO)cc1	-0.0003
O=C1c2ccccc2[C@@]2(Cc3ccccc3N(CC(F)(F)F)C2=O)[C@H](c2ccc(CO)cc2)N1Cc1ccccc1	-0.282
COCCCNC(=O)[C@@]1(Cc2ccccc2I)c2ccccc2C(=O)N(C2CCCCC2)[C@H]1c1ccc(CO)cc1	0.312
COCCOC(=O)N1C(=O)[C@@]2(c3cc(C#CC4(O)CCCCCC4)ccc31)[C@H](C(N)=O)[C@H]1C(=O)O[C@H](c3ccccc3)[C@H](c3ccccc3)N1[C@@H]2c1ccc(OCCO)cc1	0.428
CCCNC(=O)[C@@]1(Sc2ccc(C)cc2)CC(=O)N(Cc2cc(C(F)(F)F)cc(C(F)(F)F)c2)[C@@H]1c1ccc(CO)cc1	-0.251
C=C(CCCC)/C(=C/C[C@@H](OC(C)=O)c1cccc(OCCO)c1)c1cc(C(=O)OC)ccc1OC	0.0738
Cc1cccc([C@H]2C[C@H]3C(Br)=C[C@@]2(CO)C(=O)[C@]32CO2)c1	0.259
CCCCN1CC=CC23O[C@@H]4/C=C\CCCOC(=O)C4[C@H]2C(=O)N(CCCCCCO)[C@@H]3C1=O (stereo partly specified)	0.0326
C=CCNC(=O)[C@@H]1[C@H]2C(=O)O[C@H](c3ccccc3)[C@H](c3ccccc3)N2[C@H](c2ccc(OCCO)cc2)[C@@]12C(=O)N(C(=O)OCCOC)c1ccccc12	0.986
COc1ccc(C(=O)Nc2ccc(CN3C(=O)[C@]4(O[C@H](CC(=O)N(CCO)Cc5ccccc5)[C@@H]([Si](C)(C)c5ccc(OC)cc5)[C@@H]4C)c4ccccc43)cc2)cc1	0.677
COC(=O)Cn1c(C(=O)N(C)C)cc2c1C[C@H]1CN(C(=O)c3ccccc3)[C@@](Cc3ccccc3)(C(=O)OC)[C@@H]21	0.499
CO[C@H]1O[C@H](CO)[C@@H](OC(=O)Nc2cccc(F)c2)[C@H](OC(=O)Nc2ccc3c(c2)OCO3)[C@@H]1OC(=O)Nc1ccc2c(c1)OCO2	0.243
COC(=O)[C@@]1(Cc2ccc(F)cc2)[C@H]2c3cc(C(=O)N(C)C)n(Cc4cccc5ccccc45)c3C[C@H]2CN1C(=O)c1ccccc1	0.705
CCOC(=O)C[C@H]1[C@H](OC(=O)Cc2ccc3c(c2)OCO3)[C@@H](NC(=O)CC(C)C)c2cc(OCCCO)ccc2N1C(=O)c1ccc2ccccc2n1	0.325
O=C1O[C@H](c2ccccc2)[C@H](c2ccccc2)N2[C@H]1[C@@H](C(=O)N1CCN(c3ncccn3)CC1)[C@]1(C(=O)Nc3ccc(C#CC4(O)CCCCCC4)cc31)[C@H]2c1ccc(O)cc1	0.62
COC(=O)C[C@H]1O[C@]2(C(=O)N(C)c3ccccc32)[C@@H](C)[C@@H]1[Si](C)(C)c1ccccc1	0.764
